About 79,000 compounds went through this panel and 15% of them were active in at least one assay; those are over-represented in the sample as a whole. A number with no mark means an inactive call. Active and inactive are the calls of the source. No stated cut-off is given here; in the data, active means growth inhibition above about 70%; inactive means the rest.

Consider 39 molecules from PubChem BioAssay (NCI).

The test can be described thus: NCI Yeast Anticancer Drug Screen. Data for the wt1 strain (AID 149).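 Further: 0% = growth of vehicle-treated wt1 cultures.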 The note with it: S. cerevisiae wt1 strain (SPY 50644) growth inhibition; at 3.7 µM; stronger effect = higher value. Put shortly:
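wt1 strain grown with compound or vehicle; inhibition taken from the growth difference.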
`CCCc1cc(C(=O)OCC)cc(CCC)c1O`: the growth inhibition was -5%.
As for `CC(C)[N+]([O-])(CCCNc1c2ccccc2nc2cccc([N+](=O)[O-])c12)C(C)C`, the growth inhibition was 3%.
As for `COc1cc2c3c(cccc3c1)C(=O)N(CCN(C)C)C2=O`, the growth inhibition was -11%.
The same measure for `NC(=O)NN=C(CS)CS`: -2%; for `Cc1ccc(NC(=O)/C(Cl)=C(\Cl)C(=O)O)cc1C`: -3%; for `CCN(CC)CC[n+]1ccc2c(C)c3[nH]c4ccc(O)cc4c3c(C)c2c1`: -1%.
Turning to `CC(CC(C)(C)[N+](C)(C)C)[N+](C)(C)C` (centres undefined), the growth inhibition was -2%.
On to `COc1ccc(OC)c2cc3ccccc3cc12`, for which the growth inhibition was -19%.
`Nc1ncncc1C(C1=C(O)COC1=O)C1=C(O)COC1=O`: the growth inhibition was 4%.
In the case of `CSC1=NNC(SC)=NN1`, the growth inhibition is -9%.
With `Cc1c(Cl)ccc2c1S(=O)(=O)c1cccc(Cl)c1-2`, the growth inhibition is -2%.
Turning to `[O-][n+]1c2ccc(O)cc2nc2ccc(Cl)cc21`, the growth inhibition is 9%.
Take `COc1ccc2ccc3ccccc3c2c1C=O`: the growth inhibition is -5%.
With `Nc1ccc2c(c1)C(=O)c1cccc(N)c1C2=O`, the growth inhibition is 6%.
Turning to `O=C(c1ccc(Cl)cc1Cl)C(Cl)Cl`, the growth inhibition was -6%.
Then `COc1cc(C(=O)/C=C/c2ccccc2O)ccc1O`, with 73% (active); and `O=Cc1cccc2ccc3ccccc3c12`, with -5%.
On to `O=C(Nc1ccc(Cl)cc1)OCC#CCCl`, for which the growth inhibition is 1%.
With `Cn1ccnc1Oc1ccc(Cl)cc1`, the growth inhibition is 5%.
Then `c1ccc2c(c1)C(=NCCCN1CCCCCC1)c1cccn1-2`, with -1%; and `C/C(=N\O)C1CC2C=C(C#N)C1N(Cc1ccccc1)C2` (centres undefined), with 4%; and `O=[N+]([O-])C(=C(Sc1ccccc1)Sc1ccccc1)C(Cl)=C(Cl)Cl`, with 13%.
`CCCCCCCCCC/C=C\C(=O)O`: the growth inhibition is -18%.
Turning to `COc1ccc(N=C2C(=O)Nc3ccc(Br)cc32)cc1`, the growth inhibition is 15%.
The same measure for `COc1ccccc1C(=O)OCC1CCCN2CCCCC12` (centres undefined): -7%; for `CC(C)(Br)C(=O)/C=C/c1ccc(Cl)c(Cl)c1`: -1%; for `Nc1ccccc1CC(O)C(=O)O` (centres undefined): 3%.
Take `CC(=O)N/N=C/C(C)(C)C(C)(C)/C=N/NC(C)=O`: the growth inhibition was -5%.
Then `CN(C)c1nc2sc3c(c2c(=O)o1)CCCC3`, with -4%; and `CC(C)OC(=O)Oc1ccccc1OC(=O)OC(C)C`, with -3%.
For `Cc1ccc(N)c(S)c1`, the growth inhibition was -29%.
Consider `O=C(O)c1ccccc1NC(=S)c1ccccc1`, for which the growth inhibition was 1%.
In the case of `COC(=O)c1ccc(NCC2=CC(=O)C=CC2=O)cc1O`, the growth inhibition was 2%.
Regarding `NC(N)=N/N=C\c1c2ccccc2cc2ccccc12`, the growth inhibition is -29%.
Consider `COC(=O)CSSCc1ccc([N+](=O)[O-])cc1`, for which the growth inhibition is -2%.
For the molecule `CCS(=O)(=O)c1ccc(/C=C/C=N/NC(=S)NCC(C)C)cc1`, the growth inhibition was -3%.
The same measure for `N#CC(C(=O)Nc1ccccc1)C1=C(Cl)C(=O)c2ccccc2C1=O` (centres undefined): 12%; for `C[C@H](CCC(=O)NN)[C@H]1CC[C@H]2[C@@H]3CC[C@@H]4C[C@H](O)CC[C@]4(C)[C@H]3CC[C@]12C`: 0%.
Turning to `CC[n+]1ccc2c(C)c3[nH]c4ccc(O)cc4c3c(C)c2c1`, the growth inhibition was 7%.
